# Sampled rows, rich in hits. Any-hit rate of the full collection: about 1.6%.
# ABCB6 inh 2 = ABCB6 transporter inhibitors, primary screen, K562-ABCB6 cells, flow cytometry, MLPCN library. K562-ABCB6 porphyrin accumulation, 1 h; stronger effect = lower value. fluorescence ratio to DMSO, % at 10 µM. 360,000 tested, 0.19% active. AID 602162, 2011;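 active = fluorescence ratio to DMSO below 75%, the collection mean minus 3 SD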;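 note: signal is porphyrin accumulated inside mitochondria; 100% equals median channel fluorescence of DMSO control wells; lower ratio means ABCB6 inhibition with less porphyrin fluorescence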
# N-glyco inh = increase of ERlucT glycosylation luciferase signal, primary screen, N-linked glycosylation inhibitor project, D54 ERlucT cells, luminescence, set 2 | D54 ERlucT glycosylation luciferase reporter, 24 h; percent of 100 nM tunicamycin response | 360,000 tested, 0.23% active | reporter increase, % at 12.5 µM;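 active = mean luciferase reporter signal, scaled so untreated is 0 and the glycosylation-blocking control 100, at or above a set limit in every replicate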;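 note: luciferase carries N-glycosylation sites so blocking glycosylation raises the light; 0% = median of neutral control wells and 100% = median of 100 nM tunicamycin wells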
# RAD54 inh = inhibitors of human RAD54 branch migration, primary screen, biochemical, fluorescence, single point; inhibition, % at 10.4 µM; AID 602329, 2012; 360,000 tested, 0.14% active; RAD54 Holliday junction branch migration, FAM/BHQ fluorescence;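 active = mean normalized replicate activity at least 40 and at least half of replicates scoring 40 or more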;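 note: 0% = median of neutral control wells and 100% = median of positive control wells; inhibitors cause a drop in the FAM fluorescence signal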
# Target sequence (Q92698 whole entry, looked up): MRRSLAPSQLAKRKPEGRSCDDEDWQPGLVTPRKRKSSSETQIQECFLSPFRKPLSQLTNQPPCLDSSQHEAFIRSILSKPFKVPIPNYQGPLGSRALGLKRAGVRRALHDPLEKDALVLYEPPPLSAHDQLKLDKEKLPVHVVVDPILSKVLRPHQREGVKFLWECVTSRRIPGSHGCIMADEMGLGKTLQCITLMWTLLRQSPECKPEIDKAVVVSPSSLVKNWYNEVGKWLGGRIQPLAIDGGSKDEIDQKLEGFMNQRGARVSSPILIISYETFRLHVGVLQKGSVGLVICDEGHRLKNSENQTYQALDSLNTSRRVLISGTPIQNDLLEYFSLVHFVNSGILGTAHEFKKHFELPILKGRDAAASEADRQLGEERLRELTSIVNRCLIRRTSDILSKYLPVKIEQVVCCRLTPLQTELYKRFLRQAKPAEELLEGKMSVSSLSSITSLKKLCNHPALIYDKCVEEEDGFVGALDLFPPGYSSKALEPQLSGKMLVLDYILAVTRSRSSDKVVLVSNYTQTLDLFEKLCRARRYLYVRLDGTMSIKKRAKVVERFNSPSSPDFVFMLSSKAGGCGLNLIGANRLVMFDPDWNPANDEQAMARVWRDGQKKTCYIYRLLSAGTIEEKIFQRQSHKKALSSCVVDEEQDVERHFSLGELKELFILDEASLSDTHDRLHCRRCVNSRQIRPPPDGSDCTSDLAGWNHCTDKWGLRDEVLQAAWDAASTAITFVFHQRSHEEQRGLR
# Myeloid diff MLP = induction of myeloid progenitor differentiation, primary screen, cell-based, flow cytometry, MLPCN library; ER-HoxA9 myeloid progenitors, lysozyme-GFP differentiation; calls only at 10 µM; 360,000 tested, 1% active; AID 624256, 2012;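 active = normalized GFP-positive differentiation at or above the plate's own cutoff, the solvent-only control mean plus 3 SD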;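 note: cells exposed to compound for four days before flow analysis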
# Vif inh = HIV Vif self-association inhibitors, primary screen, imaging, HEK293T, single point; 340,000 tested, 0.35% active; HEK293T cells, Vif self-association by quenched fluorescence, 24 h; inhibition, % at 7.49 µM; in the data active = inhibition above about 50%, passing the limit was not always enough
# Myeloid diff CP1 = inducers of myeloid progenitor differentiation, confirmation, cell-based, GFP/Mac1 flow cytometry, cherry pick 01; calls only; 2,300 tested, 2% active; shares compounds with Myeloid diff MLP; AID 651706, 2012; ER-HoxA9 myeloid progenitors, GFP/Mac1 double-positive flow;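 active = share of green or green-and-red cells above 9 and 9% in run 1 or 4 and 3% in run 2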
# GFP autofluor = compound fluorescence in myeloid differentiation counter-screen. shares compounds with Myeloid diff MLP. 2,300 tested, 7.4% active. ER-HoxA9 myeloid progenitors, no estrogen, GFP autofluorescence flow cytometry; vehicle wells 0%, positive control 100%. fluorescence response, % (test concentration not listed);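 active = over 5% cells positive for green fluorescent reporter, or over 2% positive for both it and APC stain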;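 note: range taken on the double positive population between DMSO and positive control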
# The depositor's hits bear a star; i = inactive; / = not tested or not shown; + = active, no number.
SMILES,ABCB6 inh 2,N-glyco inh,RAD54 inh,Myeloid diff MLP,Vif inh,Myeloid diff CP1,GFP autofluor
CCN1/C(=C/c2ccc3ccccc3[n+]2CCCS(=O)(=O)[O-])C=Cc2cc(C)ccc21,109,-2,7,i,2,/,/
Cc1ccc(S(=O)(=O)Nc2cc(=O)[nH]c(SCc3ccc(Cl)cc3)n2)cc1,275,0,-7,i,3,/,/
Cc1c2ccccc2nc2c(F)c(NCCO)c(F)c(F)c12,235,10,4,+,5,i,78*
Cc1noc(C)c1NC(=O)N(C)C[C@H]1Oc2ccc(NC(=O)CCN3CCOCC3)cc2C(=O)N([C@@H](C)CO)C[C@H]1C,/,/,2,/,/,/,/
Cc1ccc(Oc2ccc(-c3nc(N)nc(N)n3)cc2)cc1,80,-2,-1,+,-7,i,0
CC12C(=O)N(CCC(=O)O)C(=O)C1C1C=CC2C1 (stereo unspecified),104,-1,-12,+,-4,i,0
O=C1NC(=S)N(C(=O)c2ccc(F)cc2)/C1=C/c1ccccc1,103,11,4,+,-11,i,2
C/C(O)=c1/ccc2cccc3nc(C)nc1c23,109,15,7,+,/,i,8.4*
CC1=Nc2ccc(C)c3nc(C)cc(c23)N1c1ccc(C)cc1,108,3,30,+,-9,i,0
CC1(C(=O)NC2CCCCCCC2)CCC(=O)N1Cc1cccs1 (stereo unspecified),97,0,4,i,-6,/,/
CC(C)CN(C(=O)c1ccc([N+](=O)[O-])s1)c1c(N)n(Cc2ccccc2)c(=O)[nH]c1=O,108,3,-2,+,-8,i,1
C[C@H](O)C#Cc1ccc2c(c1)O[C@H](CN(C)C(=O)C1CCCCC1)[C@H](C)CN([C@H](C)CO)S2(=O)=O,/,/,-11,/,/,/,/
CCN(CC)c1ccc(C2NC(=O)NC(C)=C2C(=O)Nc2ccccc2)cc1 (stereo unspecified),194,1,11,+,-21,i,7.5*
CN1CCN(S(=O)(=O)c2ccc3ccccc3c2)CC1,102,2,-1,i,17,/,/
CC(C)NC(=O)Nc1ccc2c(c1)C(=O)N([C@H](C)CO)C[C@H](C)[C@@H](CN(C)Cc1ccncc1)O2,/,/,3,/,/,/,/
COc1cc(CNc2ccc3[nH]c(=O)[nH]c3c2)ccc1OCc1ccc(Cl)cc1,112,0,-6,i,-2,i,0
N#C/C(C(N)=O)=c1/ccc2c(c1)N1C3=C(CCCC3)CC3CCCCC31N=2 (stereo unspecified),/,/,-39,/,3,/,/
O=C(/C=C/c1cccc(C(F)(F)F)c1)Nc1cccc(C(F)(F)F)c1,102,-5,4,i,-1,i,0
C[C@H](CO)N1C[C@H](C)[C@H](CN(C)S(=O)(=O)c2ccc(Cl)cc2)OCCCC[C@H](C)Oc2ccc(NS(=O)(=O)c3ccccc3)cc2C1=O,/,/,-15,/,/,/,/
CCC(=O)N1CC[C@@H]2[C@H]1c1cc(C#Cc3cccc(OC)c3)ccc1N[C@@H]2CO,/,/,-14,/,/,/,/
COc1ccc(-c2noc(CCC(=O)N3CCN(c4cccc(C(F)(F)F)c4)CC3)n2)cc1,92,-3,-6,+,-17,i,0
O=C(Nc1ccccc1Cl)N1[C@H](CO)[C@@H]2c3ccccc3NC[C@@H]21,/,/,2,/,/,/,/
C[C@@H]1CN([C@H](C)CO)C(=O)Cc2cc(NC(=O)Cc3cn(C)c4ccccc34)ccc2O[C@H]1CN(C)Cc1ccc(C(F)(F)F)cc1,/,/,-1,/,/,/,/
NC(=O)c1ccsc1NC(=O)CCS(=O)(=O)c1ccc(F)cc1,96,-9,1,+,-6,i,0
NNc1nc(-c2ccccc2)cc(-c2ccccc2)n1,97,-1,/,i,-5,/,/
C[C@H](CO)N1C[C@H](C)[C@H](CN(C)C(=O)Nc2ccccc2)Oc2c(NS(=O)(=O)c3ccccc3)cccc2C1=O,/,/,-8,/,/,/,/

# Compound activity deposited in PubChem BioAssay by several laboratories.
